The assay deals with PEG-3 (UniProt Q6IN02). The assay can be described thus: inhibition of PEG-3 promoter-driven reporter – cell-based, HeLa, luciferase, CREF/GAPDH counter-screen panel, dose response (AID 624167). The conditions noted are these: CREF/GAPDH counter-screens; HeLa PEG-Prom luciferase reporter, overnight, run 1, dose range 1, at 100 µM (top of the series) unless noted.
Chain of PEG-3 (Q6IN02 whole entry, looked up): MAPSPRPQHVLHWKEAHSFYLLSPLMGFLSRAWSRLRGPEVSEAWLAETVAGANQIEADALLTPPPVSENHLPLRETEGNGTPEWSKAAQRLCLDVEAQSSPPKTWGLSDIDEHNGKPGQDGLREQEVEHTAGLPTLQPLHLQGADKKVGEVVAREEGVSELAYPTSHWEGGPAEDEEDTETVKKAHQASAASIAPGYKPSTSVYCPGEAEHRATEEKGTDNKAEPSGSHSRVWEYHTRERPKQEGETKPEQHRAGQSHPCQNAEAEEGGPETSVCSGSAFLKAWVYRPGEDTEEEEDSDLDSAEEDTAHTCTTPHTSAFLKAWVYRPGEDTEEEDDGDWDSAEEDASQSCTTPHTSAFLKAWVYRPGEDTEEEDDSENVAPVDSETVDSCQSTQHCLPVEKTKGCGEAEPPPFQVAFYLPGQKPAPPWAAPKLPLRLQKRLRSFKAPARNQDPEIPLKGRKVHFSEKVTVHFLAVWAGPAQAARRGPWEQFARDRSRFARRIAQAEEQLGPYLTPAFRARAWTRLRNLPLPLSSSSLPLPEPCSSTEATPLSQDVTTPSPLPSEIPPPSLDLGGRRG
As to `O=C(Nc1ccc(CN2CCCCC2)cc1)Nc1ccc(Br)cc1Cl`, the inhibition was found to be 99%.

For `COc1ccc(-c2cc(C(=O)N3CCN(c4ccccc4F)CC3)c3ccccc3n2)c(OC)c1`, the inhibition was 27.3%.

For the compound `Cc1nc(N2CCN(c3ccccn3)CC2)c2c(C)c(C(=O)Nc3ccccc3F)sc2n1`, the inhibition is 53.1%.

In the case of `CCOC(=O)CN(C(=O)CSc1nnc2c(n1)[nH]c1ccc(F)cc12)c1ccccc1`, the inhibition came to 99.9%.

Consider `CN(C)CCNC(=O)/C(=C/c1ccc(-c2ccc(Cl)cc2)o1)NC(=O)c1ccccc1`, for which the inhibition was determined as 102%.

On to `C[C@@H](NCCCn1cnc2c(OCc3ccccc3)ncnc21)c1cccc2ccccc12`, for which the inhibition stood at 94.9%.

Regarding `c1ccc(CN2CCC(Nc3nc(-c4cccnc4)nc4ccccc34)CC2)cc1`, the inhibition was found to be 102%.

As for `COCC(C)n1c(C)cc(C(=O)COC(=O)c2cccn2C)c1C` (centres undefined), the inhibition was found to be 75.2%.

On to `CC(C)NC(=O)NC(=O)COC(=O)c1c2c(nc3ccccc13)CCC2`, for which the inhibition stood at 101%.

`COc1cccc(/C=C2/Sc3ccc(C(=O)NCCCN4CCCC4)cc3NC2=O)c1`: the inhibition was 102%.

In the case of `NC(c1csc(Nc2nccc(C(F)(F)F)n2)n1)C1CCCCC1` (centres undefined), the inhibition was found to be 98.2%.

As for `COc1cc(CNC(C)(C)CO)cc(Br)c1OCc1ccc(Cl)cc1`, the inhibition is 99%.

Turning to `O=C(Nc1ccccc1N1CCOCC1)c1cc(-c2ccncc2)nc2ccccc12`, the inhibition was determined as 93.7%.

Consider `CC(=O)Nc1ccc(Nc2nc(C)c([N+](=O)[O-])c(Nc3ccccc3)n2)cc1`, for which the inhibition was 99.5%.

With `COc1ccc2c(c1OC)C(=O)N1c3ccccc3C(=O)N(c3ccccc3F)C21` (centres undefined), the inhibition is 62.8%.

Take `CN(C)C(=O)c1cccc(-c2cnc3c(NC=O)cc(-c4cccc(C(F)(F)F)c4)cn23)c1`: the inhibition stood at 89.1%.

`CC1=NN(c2cccc(C(=O)O)c2)C(=O)/C1=C\C=C/c1ccccc1`: the inhibition turned out to be 86.8%.

On to `NC(N)=N/N=C/c1ccc(Cl)cc1Cl`, for which the inhibition turned out to be 97.7%.

As to `O=[N+]([O-])c1cc(Cl)cc(/C=N\Nc2ccccn2)c1O`, the inhibition came out at 28.9%.

As to `COCCn1c(C)cc(C(=O)CSc2nnc3ccccn23)c1C`, the inhibition amounted to 98.8%.

On to `CN(C)CCCN1c2ccccc2Sc2ccc3ccccc3c21`, for which the inhibition came to 94.6%.

Take `CC(C)CC(NS(=O)(=O)OCC(Cl)(Cl)Cl)c1ccccc1` (centres undefined): the inhibition came to 97.2%.

For the compound `COC(=O)CSC1=NS(=O)(=O)c2ccccc21`, the inhibition came to 66.3%.

Regarding `Cc1ccc(C)c(OCC(O)CN2CCC(CN3C(=O)c4cccc5cccc(c45)C3=O)CC2)c1` (centres undefined), the inhibition worked out at 99.2%.

For the compound `CCC1(c2ccccc2)NC(=O)N(CC(=O)Nc2cc(S(=O)(=O)N3CCCCCC3)ccc2OC)C1=O` (centres undefined), the inhibition was 65.1%.

In the case of `Cc1ccc2[nH]c3c(c2c1)CCCC3NC(=O)CCl` (centres undefined), the inhibition worked out at 97%.

`O=S(=O)(c1cccc(F)c1)N1CCN(c2nc(-c3cccnc3)nc3ccccc23)CC1`: the inhibition was 26.5%.

On to `CN(C)S(=O)(=O)c1cccc(NC(=O)CSc2nc3c(cc2C#N)C(=O)CC(C)(C)C3)c1`, for which the inhibition came out at 63.2%.

For `COc1cc(/C=C/c2ccc3cccc(O)c3n2)ccc1O`, the inhibition came out at 92.4%.

On to `CCOC(=O)c1ccc(NC(=O)C2CCCN(S(=O)(=O)c3ccc(F)cc3)C2)cc1` (centres undefined), for which the inhibition stood at 97.3%.

For `COc1ccc(S(=O)(=O)N2c3ccccc3OCC2c2ccccc2)cc1` (centres undefined), the inhibition was -135%.

Take `COc1ccccc1N1CCN(C(=O)c2sc3ncnc(N4CCN(c5ccccn5)CC4)c3c2C)CC1`: the inhibition is 88.3%.

Turning to `CN(C)CCNc1ccc(CO)c2oc3ccc(O)cc3c(=O)c12`, the inhibition was 99.1%.

In the case of `COc1ccc(CC(N)c2csc(NC(=O)Nc3cc(OC)ccc3OC)n2)cc1` (centres undefined), the inhibition amounted to 94.3%.

Take `O=C(c1cc(-c2cccs2)nn1-c1ccccc1)N1CCN(S(=O)(=O)c2ccccc2)CC1`: the inhibition is -25.3%.

Take `O=C(c1ccccc1)N(C(=O)c1ccccc1)c1ncnc2c1C(c1ccccc1)c1c(ccc3ccccc13)O2` (centres undefined): the inhibition is 52.7%.

In the case of `CNCC[C@@H](Oc1ccc(C(F)(F)F)cc1)c1ccccc1`, the inhibition worked out at 98.7%.

Take `O=C(c1ccco1)N1CCN(c2ncnc3c2[nH]c2ccc(Br)cc23)CC1`: the inhibition was determined as 99.5%.

With `CCCN1C/C(=C/c2cccc([N+](=O)[O-])c2)C(=O)/C(=C/c2cccc([N+](=O)[O-])c2)C1`, the inhibition came out at 26.2%.

Broadly, the inhibition is the change of the read-out against control, counted positive when it falls.

Source of the values: PubChem BioAssay.
